# Results filed as inconclusive are left out. Where a call stands in place of a potency, no number is given. A number with no mark means an inactive call. Activity calls are given as the source filed them. Unless noted, the call rests on the fitted dose curve; in most records, active means well fitted curve in the direction sought with a large enough effect; inconclusive means small, poorly fitted or top-dose-only effect, or another doubt; inactive means no such curve, though single readings can be large; an effect the other way counts as inactive or inconclusive.
# Key:
# [1] = molecular target: Calcium and integrin-binding protein 1 (Homo sapiens) (UniProt Q99828); test: Primary qHTS for Identification of Calcium Integrin Binding Protein 1 (CIB1) Competitor (AID 1508620); conditions: CIB1-GST / FITC-alphaIIb peptide fluorescence polarization; series mostly up to 57.7 µM;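 further: GST tagged CIB1 binding a fluorescein labelled alphaIIb integrin peptide tracer; top concentration of the series differs between compounds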
# Method in brief: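 Fluorescence polarization competition: CIB1-GST (1 uM final) preincubated with compound 15 min at room temperature, then FITC-labeled alphaIIb peptide (100 nM final) added for another 15 min. Polarization read at Ex 480/Em 540.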
# [2] = Primary qHTS for small molecule stabilizers of the endoplasmic reticulum resident proteome: Secreted ER Calcium Modulated Protein (SERCaMP) assay (AID 1508630); conditions: SH-SY5Y GLuc-SERCaMP (Gaussia luciferase released on ER calcium loss) secretion, thapsigargin, luminescence; series mostly up to 38.4 µM
# Method in brief: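 The SH-SY5Y reporter protocol was run at 3 concentrations up to 38.3 uM (primary) or 11 concentrations (follow-up): 16 h compound, 100 nM thapsigargin for 4 h, then extracellular luciferase luminescence.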
# [3] = molecular target: Cytochrome P450 2D6 (Homo sapiens) (UniProt P10635); test: Cytochrome P450 family 2 subfamily D member 6 (CYP2D6) small molecule antagonists: luciferase biochemical (cell-free) qHTS assay (AID 1645840; active means well fitted curve in the direction sought with a large enough effect in the repeat runs; an effect the other way counts as inactive or inconclusive; further: nearly all actives have a fitted effect of over 55% in size); conditions: P450-Glo CYP2D6 enzyme, luciferin luminescence, 1 h; series mostly up to 57.4 µM
# Method in brief: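 P450-Glo CYP2D6 system: proluciferin substrate converted by enzyme to luciferin, read by luminescence proportional to activity. Enzyme-substrate mix with compound 10 min at room temperature, then NADPH regeneration 1 h before detection reagent.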
# Cytochrome P450 2D6 (Homo sapiens), sequence (P10635 whole entry, looked up): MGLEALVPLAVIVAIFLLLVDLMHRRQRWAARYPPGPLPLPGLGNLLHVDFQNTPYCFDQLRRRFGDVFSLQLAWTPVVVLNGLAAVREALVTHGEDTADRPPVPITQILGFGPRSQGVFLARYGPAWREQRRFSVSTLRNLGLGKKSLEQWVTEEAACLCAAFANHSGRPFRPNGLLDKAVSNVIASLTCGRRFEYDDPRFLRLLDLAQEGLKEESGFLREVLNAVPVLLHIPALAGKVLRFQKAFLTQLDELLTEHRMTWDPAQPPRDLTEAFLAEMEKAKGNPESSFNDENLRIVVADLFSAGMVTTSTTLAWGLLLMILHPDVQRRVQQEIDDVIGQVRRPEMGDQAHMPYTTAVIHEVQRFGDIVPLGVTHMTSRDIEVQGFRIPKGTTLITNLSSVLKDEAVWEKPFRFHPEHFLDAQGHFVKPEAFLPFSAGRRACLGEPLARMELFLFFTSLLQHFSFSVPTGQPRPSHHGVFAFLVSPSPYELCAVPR
# Calcium and integrin-binding protein 1 (Homo sapiens), sequence (Q99828 whole entry, looked up): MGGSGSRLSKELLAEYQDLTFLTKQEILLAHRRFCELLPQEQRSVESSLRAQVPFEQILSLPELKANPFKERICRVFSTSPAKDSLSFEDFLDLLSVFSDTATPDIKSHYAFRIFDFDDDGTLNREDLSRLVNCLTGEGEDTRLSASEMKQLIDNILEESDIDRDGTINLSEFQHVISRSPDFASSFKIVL
smiles,measurement,setting,value
CN(C)c1ccc(C(=O)NCCCCCCC(=O)NO)cc1,Potency,[1],inactive
same,outcome,[2],inactive
COc1cc(O)c2c(c1)C1OC1C[C@H](O)[C@H](O)C(=O)C=CC[C@H](C)OC2=O (some centres not stated),Potency,[1],inactive
same,outcome,[2],inactive
FC(F)(F)c1ccc(Nc2nc3ccc(Oc4ccnc(-c5ncc(C(F)(F)F)[nH]5)c4)cc3[nH]2)cc1,Potency,[1],inactive
same,outcome,[2],inactive
O=C(O)c1ccc(Nc2ncc3c(n2)-c2ccc(Cl)cc2C(c2c(F)cccc2F)=NC3)cc1,Potency,[1],inactive
same,outcome,[2],inactive
CC(C)(C)[C@H](NC(=O)c1ccc(N)c(Cl)c1)C(=O)N1CCC[C@@H]1C(=O)N[C@H](C#N)CC(=O)O,"activity change, negative = inhibition",[1],-8.66% [at 6.45 µM]
same,"activity change, negative = inhibition",[2],176% [at 3.88 µM]
C=CCNC1=C2C[C@@H](C)C[C@H](OC)[C@@H](O)[C@@H](C)C=C(C)[C@H](OC(N)=O)[C@@H](OC)C=CC=C(C)C(=O)NC(=CC1=O)C2=O,Potency,[1],inactive
same,outcome,[2],inactive
Cn1c(Nc2ccc(C(F)(F)F)cc2)nc2cc(Oc3ccnc(-c4ncc(C(F)(F)F)[nH]4)c3)ccc21,Potency,[1],inactive
same,outcome,[2],inactive
COc1ccc(S(=O)(=O)Nc2cccnc2Nc2ccc(O)cc2)cc1,Potency,[1],inactive
same,outcome,[2],inactive
C[C@]12CCC(=O)C=C1[C@@H]1CC1[C@H]1[C@H]3[C@@H]4C[C@H]4[C@@]4(CCC(=O)O4)[C@@]3(C)CC[C@H]12 (some centres not stated),Potency,[1],inactive
same,outcome,[2],inactive
CC(C)(C)[N+]([O-])=Cc1ccc(S(=O)(=O)O)cc1S(=O)(=O)O,Potency,[1],inactive
same,outcome,[2],inactive
C=C(C)[C@@H]1CC[C@]2(C(=O)O)CC[C@]3(C)[C@H](CC[C@@H]4[C@@]5(C)CC[C@H](O)C(C)(C)[C@@H]5CC[C@]43C)[C@@H]12,Potency,[1],inactive
same,outcome,[2],inactive
COc1cc(N2CCC(C(N)=O)CC2)ccc1Nc1nc(N)c(Cl)c(Nc2ccccc2S(=O)(=O)C(C)C)n1,Potency,[1],inactive
same,outcome,[2],inactive
O=C1NCCc2[nH]c(-c3ccncc3)cc21,Potency,[1],inactive
same,outcome,[2],inactive
C[C@H](CCC(=O)O)[C@H]1CC[C@H]2[C@@H]3[C@H](O)C[C@@H]4C[C@H](O)CC[C@]4(C)[C@@H]3CC[C@]12C,Potency,[1],inactive
same,outcome,[2],inactive
CN(C)CC(=O)N1CCC(c2ccc(NC(=O)c3ncc(C#N)[nH]3)c(C3=CCCCC3)c2)CC1,Potency,[3],inactive
CCCc1nc(C(C)(C)O)c(C(=O)O)n1Cc1ccc(-c2ccccc2-c2nn[nH]n2)cc1,Potency,[3],inactive
C[C@H](CCC(=O)O)[C@H]1CCC2C3C[C@H](O)[C@@H]4C[C@H](O)CC[C@]4(C)C3CC[C@@]21C (some centres not stated),outcome,[2],inactive
COc1cc(C)c(C=CC(C)=CC=CC(C)=CC(=O)O)c(C)c1C,Potency,[1],inactive
same,outcome,[2],inactive
same,Potency,[3],inactive
C[C@H](O)[C@@H]1C(=O)N2C(C(=O)O)=C(S[C@@H]3CN[C@H](CNS(N)(=O)=O)C3)[C@@H](C)[C@@H]12,Potency,[1],inactive
same,outcome,[2],inactive
same,Potency,[3],inactive

# From PubChem BioAssay (NCATS)
